In all, about 16,000 compounds went through this assay and about 5,800 (36%) were called active. Roughly 23% stayed inconclusive and do not appear here. Some of the results follow. Values without a mark were called inactive. Calls come from the whole dose curve; as a rule, active = well fitted curve in the direction sought with a large enough effect; inconclusive = small, poorly fitted or top-dose-only effect, or effect the other way; inactive = no such curve, though single readings can be large or run the other way.
% is set by controls: 0 for no effect and ±100 for the full control effect.

The target in this test is Cytochrome P450 2C19 (Homo sapiens) (UniProt P33261). As to the kind of experiment: Cytochrome panel assay with activity outcomes. The following applies: recombinant CYP, pro-luciferin dealkylation, luminescence, p450-cyp2c19; series mostly up to 57.1 µM; activity, negative = inhibition: at the top concentration.
Sequence of Cytochrome P450 2C19 (Homo sapiens) (P33261 whole entry, looked up): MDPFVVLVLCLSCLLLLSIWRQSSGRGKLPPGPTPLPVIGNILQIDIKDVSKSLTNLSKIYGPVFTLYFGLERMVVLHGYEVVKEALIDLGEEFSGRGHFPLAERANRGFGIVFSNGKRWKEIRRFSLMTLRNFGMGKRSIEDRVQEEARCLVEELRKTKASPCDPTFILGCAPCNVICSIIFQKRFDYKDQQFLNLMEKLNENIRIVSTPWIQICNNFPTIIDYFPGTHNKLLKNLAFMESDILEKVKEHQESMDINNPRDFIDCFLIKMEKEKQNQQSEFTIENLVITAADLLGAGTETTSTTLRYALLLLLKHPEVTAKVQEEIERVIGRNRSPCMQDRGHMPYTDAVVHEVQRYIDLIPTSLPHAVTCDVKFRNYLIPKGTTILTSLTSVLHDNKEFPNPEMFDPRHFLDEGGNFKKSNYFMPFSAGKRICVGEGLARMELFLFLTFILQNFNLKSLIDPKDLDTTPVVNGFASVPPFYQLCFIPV
The AC50 is the midpoint of the concentration-response curve, whichever way the signal moves. For `Cc1ccc(Cn2cccc(NC(=O)NC3CCCCC3)c2=O)cc1`, the AC50 was 14100 nM (active).
As for `O=C(Nc1cccc(F)c1)N1CCCC2(CCNCC2)C1`, the “activity, negative = inhibition” value is 9.79%.
Consider `CC1(C)S[C@@H]2[C@H](NC(=O)[C@@H](N)c3ccc(O)cc3)C(=O)N2[C@H]1C(=O)O`, for which the activity, negative = inhibition was 3.5% [at 25.6 µM].
Take `COc1cccc(Cn2c(=O)c(-c3cccc(C#N)c3)nc3cnc(N4CCN(C)CC4)nc32)c1`: the “activity, negative = inhibition” value is 20.9%.
As for `Cc1nc(S(=O)(=O)c2cccc(Cl)c2)nc2c1CCC2`, the AC50 is 15800 nM (active).
For the compound `OC[C@@H]1O[C@@H](N2CCN([C@@H]3O[C@@H](CO)[C@@H](O)[C@H](O)[C@H]3O)CC2)[C@@H](O)[C@H](O)[C@H]1O`, the activity, negative = inhibition is 29.2% [at 11.4 µM].
The same measure, in the same setting: to `O=C(O)Cc1c(O)ccc2ccccc12` belongs 33.5% [at 11.4 µM].
`O=C(O)[C@@H]1[C@@H](C(=O)NCc2ccccn2)[C@@H]2C=C[C@@H]1O2`: the activity, negative = inhibition is 36% [at 11.4 µM].
`N#CCCn1c(=O)c(-c2ccc(F)cc2)nc2cnc(Oc3cccc(Cl)c3)nc21`: the “activity, negative = inhibition” value was 24.7%.
As for `O=[N+]([O-])c1cccc(-c2nc(-c3ccncc3)no2)c1`, the AC50 was 891 nM (active).
Still for that read-out and setting: next, `COc1ccc(S(=O)(=O)N2CCc3ccccc3C2)cc1OC`: 447 nM (active); `O=C(CSc1nc2ccccc2s1)Nc1nccs1`: 1580 nM (active).
Still for that read-out and setting: next, `CCCNC(=O)OC[C@@H]1O[C@H](CCO/N=C2\c3cc(OC)ccc3O[C@H](c3cccc(OC)c3)[C@H]2O)C=C[C@@H]1Oc1ccc(OC)cc1`: 1580 nM (active); `Cc1noc(C)c1-c1ccc2ncnc(NCc3cccs3)c2c1`: 1260 nM (active); `O=C(Nc1ccc(F)cc1)c1ccc(-n2ccnc2)nc1`: 70.8 nM (active).
Consider `C/C=C\C(=O)N(CC)c1ccccc1C`, for which the activity, negative = inhibition is -41.5% [at 25.6 µM].
With `COc1ccc(NC(=O)CSc2nc3ccccc3c(=O)n2CCC(=O)N2CCCCC2)cc1`, the AC50 is 794 nM (active).
Still for that read-out and setting: next, `Cc1ccccc1Cn1cc(NC(=O)CSc2nc3c(c(C(F)(F)F)n2)CCc2ccccc2-3)cn1`: 3980 nM (active).
Take `COCCNc1ncnc2ccc(-c3c(C)noc3C)cc12`: the AC50 was 10000 nM (active).
Consider `C=CCNCCOCCOc1ccc(C)cc1[N+](=O)[O-]`, for which the “activity, negative = inhibition” value is -79.6%.
With `COc1ccc(O[C@H]2C=C[C@@H](c3ccccc3)O[C@H]2COC(=O)CC/C(C)=N/O[C@@H]2O[C@H](COC(C)=O)[C@H](OC(C)=O)[C@H](OC(C)=O)[C@H]2OC(C)=O)cc1`, the AC50 is 1580 nM (active).
For the compound `CCOC(=O)N/N=C1/C[C@@H](O)[C@@H](O)[C@@H]2[C@@H]3C(=O)N(CC)C(=O)[C@H]3CC[C@H]12`, the activity, negative = inhibition is -7.53% [at 11.4 µM].
Take `CNc1ncnc2c1ncn2[C@H]1C[C@@H](OP(=O)(O)O)[C@H](COP(=O)(O)O)O1`: the “activity, negative = inhibition” value was 6.61%.
`CN(CC(=O)N1CCN(c2ccccc2)CC1)S(=O)(=O)c1cnc[nH]1`: the AC50 is 2240 nM (active).
Still for that read-out and setting: next, `O=C(CSc1nc2ccccc2c(=O)n1NC(=O)Cc1ccccc1)NCc1ccccc1Cl`: 794 nM (active).
In the case of `CCNc1ncc2nc(-c3ccc(F)cc3)c(=O)n(C[C@H]3CCCO3)c2n1`, the “activity, negative = inhibition” value is -11.2%.
In the case of `C=CCSc1nnc(NC(=O)COc2ccc3ccccc3c2)s1`, the AC50 was 2240 nM (active).
Turning to `Cc1ccc(C)c(Cn2cnc3c(cnn3C(C)(C)C)c2=O)c1`, the half-maximal activity concentration (AC50) is 398 nM (active).
The same measure, in the same setting: next, `COc1ccc(CNc2ccnc(-c3ccccc3Cl)n2)c(OC)c1`: 1260 nM (active).
In the case of `COc1cc(/C=C(/NC(=O)c2ccccc2Cl)C(=O)O)cc(OC)c1OC`, the “activity, negative = inhibition” value was -19.5%.
On the same count and under the same terms, to `O=C(c1cc(C(F)(F)F)cc(C(F)(F)F)c1)N1CCC[C@@]2(CCN(c3ccccn3)C2)C1` belongs -29.6%.
Consider `CN(C)CCCNc1ncnc2nc[nH]c12`, for which the activity, negative = inhibition is 19.7% [at 11.4 µM].
On the same count and under the same terms, to `Cc1ccc(NC(=O)c2ccccc2C(=O)O)cc1C` belongs -34.4% [at 11.4 µM].
Still for that read-out and setting: next, `O=C1[C@H]2[C@H]3[C@H](O)[C@H](O)C/C(=N/OC[C@@H](O)COCc4ccco4)[C@@H]3CC[C@@H]2C(=O)N1Cc1ccc2c(c1)OCO2`: -24.6% [at 11.4 µM]; `Nc1ccc(S(=O)(=O)Nc2ccc(Cl)nn2)cc1`: 9.31% [at 25.6 µM].
With `NCCNC(=O)c1ncsc1-c1cccc(F)c1`, the “activity, negative = inhibition” value is -22.7%.
As for `CC(C)[C@H](Sc1nc(N)nc2nc[nH]c12)C(=O)O`, the activity, negative = inhibition was 22.9% [at 11.4 µM].
On to `COc1ccccc1-c1ccc2ncnc(NCCNC(C)=O)c2c1`, for which the “activity, negative = inhibition” value was -43%.
With `Cc1noc(C)c1-c1ccc2ncnc(N3CCN(C)CC3)c2c1`, the “activity, negative = inhibition” value is -24.5%.
As for `CCOC(=O)COc1c(C=O)cc(Br)cc1OC`, the AC50 is 6310 nM (active).
For `O=C(CCN1C(=O)S/C(=C\c2ccccc2)C1=O)Nc1ccc(S(=O)(=O)Nc2nccs2)cc1`, the AC50 is 5010 nM (active).
Consider `Cn1c(=O)c2c(ncn2CN2CCN(Cn3cnc4c3c(=O)n(C)c(=O)n4C)CC2)n(C)c1=O`, for which the activity, negative = inhibition is -11.6% [at 11.4 µM].
As for `O=C(Nc1ccccc1-c1nc2ccccc2[nH]1)c1ccc(S(=O)(=O)N2CCCCC2)cc1`, the AC50 is 2510 nM (active).
On the same count and under the same terms, to `O=C(c1ccc(Br)cc1)c1cc([N+](=O)[O-])ccc1N1CCCCC1` belongs 1260 nM (active).
`CN(C)c1nc2c(c(=O)[nH]c(=O)n2C)n1Cc1ccccc1Br`: the “activity, negative = inhibition” value is -18.6%.
Consider `O=c1cnc2cnc(Oc3cccc(Cl)c3)nc2n1Cc1ccc(F)cc1`, for which the AC50 was 20000 nM (active).
Still for that read-out and setting: to `Cc1nc(NC(=O)c2ccccc2)sc1-c1csc(Nc2cccc(Cl)c2)n1` belongs 562 nM (active).
`C=CCn1c(SCC(=O)N2CCc3ccccc3C2)nc2ccccc2c1=O`: the AC50 is 1580 nM (active).
`COCCNC(=O)C1CC(c2cccc(OC)c2)=NO1` (stereo not drawn): the “activity, negative = inhibition” value was -24.6%.
With `CC(=O)OC[C@@H]1O[C@H](CCON=C(C)C)C=C[C@@H]1OC(C)=O`, the activity, negative = inhibition was -20.6% [at 11.4 µM].
As for `CCc1c(O)c2c(c(O)c1C(C)=O)C(=O)c1c(cc(O)c(C(=O)O)c1C(=O)O)C2=O`, the activity, negative = inhibition is -9.38% [at 11.4 µM].
Turning to `O=C(O)CCCSc1nc2ccccc2s1`, the activity, negative = inhibition is 20.2% [at 11.4 µM].
On to `O=C1NC(=O)C(c2ccccc2[N+](=O)[O-])=C1Nc1ccc(O)c(Cl)c1`, for which the “activity, negative = inhibition” value is 1.11%.
Still for that read-out and setting: next, `COc1ccc(CC(NC(C)=O)C(=O)NC2CCN(C(=O)Nc3ccc(Cl)cc3)CC2)cc1OC` (stereo not drawn): -29.6%.
Consider `COc1ccccc1CNc1ccnc(-c2ccccc2Cl)n1`, for which the AC50 is 1580 nM (active).
Same read-out and setting: next, `CCC(=O)NC(=S)N1CCN(c2ccc([N+](=O)[O-])cc2Cl)CC1`: 2820 nM (active).
Take `COc1ccc(-c2nc(N)c3ncn([C@H]4O[C@@H](CO)[C@@H](O)[C@@H]4O)c3n2)cc1`: the activity, negative = inhibition was 31.6% [at 11.4 µM].
On the same count and under the same terms, to `C[C@@H]1CCCC(CC(=O)O)(CC(=O)O)C1` belongs 9.85% [at 11.4 µM].
In the case of `CC(=O)Nc1ccc(S(=O)(=O)NC(CC(=O)NCCCN2CCOCC2)C(C)C)cc1` (stereo not drawn), the “activity, negative = inhibition” value was -6.43%.
In the case of `O=C(Nc1cc(C(=O)Nc2ccc(S(=O)(=O)O)cc2S(=O)(=O)O)cc(C(=O)Nc2ccc(S(=O)(=O)O)cc2S(=O)(=O)O)c1)Nc1cc(C(=O)Nc2ccc(S(=O)(=O)O)cc2S(=O)(=O)O)cc(C(=O)Nc2ccc(S(=O)(=O)O)cc2S(=O)(=O)O)c1`, the “activity, negative = inhibition” value was -25.4%.
Regarding `C/C(=N\NC(=S)Nc1cccc(C)c1)c1ccccc1`, the AC50 was 447 nM (active).
As for `COCCCNC(=O)c1ccc2c(=O)n(CC3CCCO3)c(=S)[nH]c2c1` (stereo not drawn), the “activity, negative = inhibition” value is 12%.
The same measure, in the same setting: to `CC(=O)C=NCC(=O)O` belongs -14.5% [at 11.4 µM].
Regarding `CCCc1cc(=O)oc2cc(OCc3nn[nH]n3)ccc12`, the AC50 was 25100 nM (active).
Still for that read-out and setting: to `Clc1ccccc1-c1nc(-n2ccnc2)c2ccccc2n1` belongs 7940 nM (active).
Consider `CC(C)NC(=O)N1CC[C@@]2(CCCN(C(=O)c3cccn3C)C2)C1`, for which the “activity, negative = inhibition” value is 23%.
As to `Cc1cc(C(=O)OCC(=O)NCCC(C)C)c2ccccc2n1`, the AC50 is 14100 nM (active).
On to `N[C@H](C(=O)O)[C@@H](O)c1cnc[nH]1`, for which the “activity, negative = inhibition” value is -17.9% [at 11.4 µM].
Regarding `CC(C)=CCc1c2c(c3occ(-c4ccc(O)c(O)c4)c(=O)c3c1O)C=CC(C)(C)O2`, the AC50 is 2000 nM (active).
For `CCCCOc1ccccc1N`, the AC50 is 14100 nM (active).
In the case of `Cc1cc(N2CCOCC2)ncc1[N+](=O)[O-]`, the AC50 was 31600 nM (active).
Regarding `O=C(O)CS(=O)c1ccc2c3c(cccc13)C(=O)c1ccccc1-2` (stereo not drawn), the activity, negative = inhibition was -37% [at 11.4 µM].
On the same count and under the same terms, to `C[N+](C)(C)c1cc2c(nn1)Nc1ccccc1S2` belongs -41.4% [at 11.4 µM].
Take `Cc1ccc(C)c(S(=O)(=O)N2CCC(c3nc4c(nnn4Cc4ccc(F)cc4)c(=O)[nH]3)CC2)c1`: the AC50 was 4470 nM (active).
Still for that read-out and setting: to `Nc1nc(Br)c2c(F)cccc2c1-c1ccc(Cl)cc1` belongs 1260 nM (active); to `Nc1nc(Br)c2ccccc2c1-c1ccc(F)cc1`, 2820 nM (active).
On the same count and under the same terms, next, `O=C(Cc1ccc2c(c1)CCCC2)Nc1ccccc1Br`: 3550 nM (active); `CC1=CC(C)(C)N(C)C(=O)N1c1ccc(Cl)cc1`: 15800 nM (active).

The values are drawn from PubChem BioAssay AID1851 (National Center for Advancing Translational Sciences (NCATS), 2009).
